Experimental data published in article PMC7862700, “An all-to-all approach to the identification of sequence-specific readers for epigenetic DNA modifications on cytosine”.

Columns and labels:
Assay in all cases: DAPPL (digital affinity profiling via proximity ligation, sequencing); 10 mM Tris-HCl pH 7.5, 50 mM NaCl, 1 mM DTT, 4% glycerol, room temperature, 30 min; GST-TFs on glutathione beads, 16-mer random dsDNA library, 0.1% formaldehyde crosslink after washing; high values mean tight binding
Details in all cases: protein: recombinant; tags: N-terminal GST; dsDNA, one strand shown
ERF = molecular target: T1, ERF (Homo sapiens, UniProt P50548 1-548)
T1 sequence: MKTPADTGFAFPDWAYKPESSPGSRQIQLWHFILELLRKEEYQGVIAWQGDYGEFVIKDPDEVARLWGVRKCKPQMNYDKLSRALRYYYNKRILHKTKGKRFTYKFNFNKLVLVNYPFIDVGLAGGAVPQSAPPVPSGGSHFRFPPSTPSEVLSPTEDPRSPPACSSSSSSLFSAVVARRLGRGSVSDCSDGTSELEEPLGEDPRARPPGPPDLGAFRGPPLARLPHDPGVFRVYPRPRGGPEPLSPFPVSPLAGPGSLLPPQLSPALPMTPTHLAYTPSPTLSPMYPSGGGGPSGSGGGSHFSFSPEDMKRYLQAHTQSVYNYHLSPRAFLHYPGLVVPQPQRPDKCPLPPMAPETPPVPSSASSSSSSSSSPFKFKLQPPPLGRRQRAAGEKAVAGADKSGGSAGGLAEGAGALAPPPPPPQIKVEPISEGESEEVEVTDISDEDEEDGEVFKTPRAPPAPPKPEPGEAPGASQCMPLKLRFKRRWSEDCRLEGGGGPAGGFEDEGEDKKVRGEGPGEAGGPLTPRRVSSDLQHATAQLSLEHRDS
In short: (§1)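 Human transcription factors carrying a GST fusion were produced in yeast, bound to glutathione beads, tagged with DNA barcodes and pooled together with a tag-only sample. Each pool was held with 200 nmole of a random double-stranded 16-mer DNA library in Tris/NaCl/DTT/glycerol buffer for 30 min at room temperature, then washed, crosslinked in 0.1% formaldehyde, proximity-ligated with BsaI/T4 ligase (1 h, 37 °C), PCR-amplified and sequenced on an Illumina NextSeq500. Binding signal is the read frequency of each hexamer for a given factor divided by its frequency in the tag-only sample.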

ETV3L = molecular target: T2, ETV3L (Homo sapiens, UniProt Q6ZN32 1-361)
T2 sequence: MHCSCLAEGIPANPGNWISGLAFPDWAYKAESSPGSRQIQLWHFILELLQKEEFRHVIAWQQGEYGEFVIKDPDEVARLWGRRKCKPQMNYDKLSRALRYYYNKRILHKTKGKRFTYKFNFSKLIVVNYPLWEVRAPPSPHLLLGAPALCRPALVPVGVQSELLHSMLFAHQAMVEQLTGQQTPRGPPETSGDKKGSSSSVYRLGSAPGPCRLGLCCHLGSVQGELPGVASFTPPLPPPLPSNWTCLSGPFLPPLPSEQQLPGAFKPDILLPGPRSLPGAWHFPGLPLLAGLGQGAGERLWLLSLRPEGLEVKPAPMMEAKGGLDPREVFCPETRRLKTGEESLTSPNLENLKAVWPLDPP
In short: as §1

ETS2 = molecular target: T3, ETS2 (Homo sapiens, UniProt P15036 1-469)
T3 sequence: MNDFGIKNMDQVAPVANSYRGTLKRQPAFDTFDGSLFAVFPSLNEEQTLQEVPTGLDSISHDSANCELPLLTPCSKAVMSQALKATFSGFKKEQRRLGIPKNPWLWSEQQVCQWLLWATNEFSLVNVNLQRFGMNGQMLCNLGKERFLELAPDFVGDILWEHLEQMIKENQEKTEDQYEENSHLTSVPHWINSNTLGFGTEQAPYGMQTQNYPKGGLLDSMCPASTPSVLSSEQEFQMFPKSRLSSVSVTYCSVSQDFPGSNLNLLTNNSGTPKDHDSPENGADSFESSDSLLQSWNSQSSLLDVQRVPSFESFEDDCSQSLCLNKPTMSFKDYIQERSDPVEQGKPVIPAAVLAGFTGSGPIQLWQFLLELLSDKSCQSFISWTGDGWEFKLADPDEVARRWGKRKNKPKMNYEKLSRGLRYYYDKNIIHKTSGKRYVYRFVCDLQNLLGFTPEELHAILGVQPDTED
In short: as §1

SPDEF = molecular target: T4, SPDEF (Homo sapiens, UniProt O95238 1-335)
T4 sequence: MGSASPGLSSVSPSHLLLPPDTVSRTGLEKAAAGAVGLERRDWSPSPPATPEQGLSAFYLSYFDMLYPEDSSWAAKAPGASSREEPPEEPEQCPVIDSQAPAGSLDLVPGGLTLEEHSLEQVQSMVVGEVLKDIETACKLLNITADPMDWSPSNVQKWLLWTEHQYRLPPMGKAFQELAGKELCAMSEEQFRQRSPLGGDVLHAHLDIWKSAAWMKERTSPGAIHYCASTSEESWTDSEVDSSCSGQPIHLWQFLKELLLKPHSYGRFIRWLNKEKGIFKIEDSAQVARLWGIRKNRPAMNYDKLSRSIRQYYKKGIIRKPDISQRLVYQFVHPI
In short: as §1

ETV7 = molecular target: T5, ETV7 (Homo sapiens, UniProt Q9Y603 1-341)
T5 sequence: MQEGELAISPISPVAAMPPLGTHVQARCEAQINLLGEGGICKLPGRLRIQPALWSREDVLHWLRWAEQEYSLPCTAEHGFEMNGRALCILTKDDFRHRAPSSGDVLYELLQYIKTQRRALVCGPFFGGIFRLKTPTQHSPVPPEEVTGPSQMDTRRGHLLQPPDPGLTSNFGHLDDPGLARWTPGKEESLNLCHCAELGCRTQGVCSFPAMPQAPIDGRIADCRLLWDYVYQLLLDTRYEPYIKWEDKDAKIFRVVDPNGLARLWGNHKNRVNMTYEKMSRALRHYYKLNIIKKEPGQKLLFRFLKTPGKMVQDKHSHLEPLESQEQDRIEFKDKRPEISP
In short: as §1

ELF5 = molecular target: T6, ELF5 (Homo sapiens, UniProt Q9UKW6-2 1-255)
T6 sequence: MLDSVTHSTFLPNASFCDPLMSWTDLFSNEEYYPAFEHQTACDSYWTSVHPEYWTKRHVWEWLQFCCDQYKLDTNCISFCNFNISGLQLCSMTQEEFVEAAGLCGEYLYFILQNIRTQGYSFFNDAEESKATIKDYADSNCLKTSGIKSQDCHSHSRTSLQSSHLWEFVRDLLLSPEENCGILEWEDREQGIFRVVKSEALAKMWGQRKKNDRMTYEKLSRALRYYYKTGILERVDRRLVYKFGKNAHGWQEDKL
In short: as §1

ETV3 = molecular target: T7, ETV3 (Homo sapiens, UniProt P41162-2 1-143)
T7 sequence: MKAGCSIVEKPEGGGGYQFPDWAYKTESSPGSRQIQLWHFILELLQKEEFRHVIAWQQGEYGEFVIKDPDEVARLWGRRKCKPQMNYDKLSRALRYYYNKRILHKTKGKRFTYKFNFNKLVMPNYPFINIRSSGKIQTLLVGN
In short: as §1

ETV6 = ETV6 (Homo sapiens, UniProt P41212 1-452)
In short: as §1

ETV6, sequence (P41212 whole entry): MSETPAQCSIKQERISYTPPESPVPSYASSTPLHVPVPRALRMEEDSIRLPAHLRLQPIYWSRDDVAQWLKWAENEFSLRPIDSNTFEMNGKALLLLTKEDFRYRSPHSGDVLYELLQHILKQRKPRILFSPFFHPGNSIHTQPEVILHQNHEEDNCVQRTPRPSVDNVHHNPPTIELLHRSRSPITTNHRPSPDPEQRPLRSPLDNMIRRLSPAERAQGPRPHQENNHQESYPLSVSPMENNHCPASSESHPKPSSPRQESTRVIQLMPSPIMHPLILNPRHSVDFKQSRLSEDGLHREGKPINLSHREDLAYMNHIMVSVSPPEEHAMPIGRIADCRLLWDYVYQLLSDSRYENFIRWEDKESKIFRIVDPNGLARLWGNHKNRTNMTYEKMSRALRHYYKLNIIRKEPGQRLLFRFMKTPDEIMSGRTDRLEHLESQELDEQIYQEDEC

Sequence | binding signal (ERF) | binding signal (ETV3L) | binding signal (ETS2) | binding signal (SPDEF) | binding signal (ETV7) | binding signal (ELF5) | binding signal (ETV3) | binding signal (ETV6)
AAGCCT | 1.17 fold enrichment (6-mer frequency, TF over GST control) | 1.23 fold enrichment (6-mer frequency, TF over GST control) | 1.22 fold enrichment (6-mer frequency, TF over GST control) | 1.02 fold enrichment (6-mer frequency, TF over GST control) | 1.3 fold enrichment (6-mer frequency, TF over GST control) | 1.2 fold enrichment (6-mer frequency, TF over GST control) | 1.3 fold enrichment (6-mer frequency, TF over GST control) | 1.23 fold enrichment (6-mer frequency, TF over GST control)
ATTTTA | 1.27 fold enrichment (6-mer frequency, TF over GST control) | 1.43 fold enrichment (6-mer frequency, TF over GST control) | 1.33 fold enrichment (6-mer frequency, TF over GST control) | 1.23 fold enrichment (6-mer frequency, TF over GST control) | 1.37 fold enrichment (6-mer frequency, TF over GST control) | 1.2 fold enrichment (6-mer frequency, TF over GST control) | 1.26 fold enrichment (6-mer frequency, TF over GST control) | 1.26 fold enrichment (6-mer frequency, TF over GST control)
CCTGCT | 1.53 fold enrichment (6-mer frequency, TF over GST control) | 1.65 fold enrichment (6-mer frequency, TF over GST control) | 1.62 fold enrichment (6-mer frequency, TF over GST control) | 1.82 fold enrichment (6-mer frequency, TF over GST control) | 1.65 fold enrichment (6-mer frequency, TF over GST control) | 1.84 fold enrichment (6-mer frequency, TF over GST control) | 1.67 fold enrichment (6-mer frequency, TF over GST control) | 1.68 fold enrichment (6-mer frequency, TF over GST control)
AATCAC | 1.05 fold enrichment (6-mer frequency, TF over GST control) | 1.12 fold enrichment (6-mer frequency, TF over GST control) | 1.06 fold enrichment (6-mer frequency, TF over GST control) | 1.05 fold enrichment (6-mer frequency, TF over GST control) | 1.02 fold enrichment (6-mer frequency, TF over GST control) | 1.09 fold enrichment (6-mer frequency, TF over GST control) | 1.07 fold enrichment (6-mer frequency, TF over GST control) | 1.09 fold enrichment (6-mer frequency, TF over GST control)
TTCCAA | 1.27 fold enrichment (6-mer frequency, TF over GST control) | 1.3 fold enrichment (6-mer frequency, TF over GST control) | 1.25 fold enrichment (6-mer frequency, TF over GST control) | 1.29 fold enrichment (6-mer frequency, TF over GST control) | 1.27 fold enrichment (6-mer frequency, TF over GST control) | 1.21 fold enrichment (6-mer frequency, TF over GST control) | 1.22 fold enrichment (6-mer frequency, TF over GST control) | 1.29 fold enrichment (6-mer frequency, TF over GST control)
TGGTCT | 1.52 fold enrichment (6-mer frequency, TF over GST control) | 1.55 fold enrichment (6-mer frequency, TF over GST control) | 1.39 fold enrichment (6-mer frequency, TF over GST control) | 1.35 fold enrichment (6-mer frequency, TF over GST control) | 1.28 fold enrichment (6-mer frequency, TF over GST control) | 1.55 fold enrichment (6-mer frequency, TF over GST control) | 1.44 fold enrichment (6-mer frequency, TF over GST control) | 1.42 fold enrichment (6-mer frequency, TF over GST control)
TCTTTG | 1.2 fold enrichment (6-mer frequency, TF over GST control) | 1.24 fold enrichment (6-mer frequency, TF over GST control) | 1.19 fold enrichment (6-mer frequency, TF over GST control) | 1.06 fold enrichment (6-mer frequency, TF over GST control) | 1.27 fold enrichment (6-mer frequency, TF over GST control) | 1.09 fold enrichment (6-mer frequency, TF over GST control) | 1.21 fold enrichment (6-mer frequency, TF over GST control) | 1.16 fold enrichment (6-mer frequency, TF over GST control)
ATAACC | 1.08 fold enrichment (6-mer frequency, TF over GST control) | 1.18 fold enrichment (6-mer frequency, TF over GST control) | 1.21 fold enrichment (6-mer frequency, TF over GST control) | 1.22 fold enrichment (6-mer frequency, TF over GST control) | 1.25 fold enrichment (6-mer frequency, TF over GST control) | 1.16 fold enrichment (6-mer frequency, TF over GST control) | 1.15 fold enrichment (6-mer frequency, TF over GST control) | 1.17 fold enrichment (6-mer frequency, TF over GST control)
ATGTAA | 1.18 fold enrichment (6-mer frequency, TF over GST control) | 1.26 fold enrichment (6-mer frequency, TF over GST control) | 1.37 fold enrichment (6-mer frequency, TF over GST control) | 1.32 fold enrichment (6-mer frequency, TF over GST control) | 1.26 fold enrichment (6-mer frequency, TF over GST control) | 1.3 fold enrichment (6-mer frequency, TF over GST control) | 1.32 fold enrichment (6-mer frequency, TF over GST control) | 1.3 fold enrichment (6-mer frequency, TF over GST control)
AAAGCA | 1.1 fold enrichment (6-mer frequency, TF over GST control) | 1.1 fold enrichment (6-mer frequency, TF over GST control) | 1.05 fold enrichment (6-mer frequency, TF over GST control) | 1.06 fold enrichment (6-mer frequency, TF over GST control) | 1.15 fold enrichment (6-mer frequency, TF over GST control) | 1.07 fold enrichment (6-mer frequency, TF over GST control) | 1.07 fold enrichment (6-mer frequency, TF over GST control) | 1.05 fold enrichment (6-mer frequency, TF over GST control)
CCCTCG | 1.24 fold enrichment (6-mer frequency, TF over GST control) | 1.24 fold enrichment (6-mer frequency, TF over GST control) | 1.29 fold enrichment (6-mer frequency, TF over GST control) | 1.23 fold enrichment (6-mer frequency, TF over GST control) | 1.3 fold enrichment (6-mer frequency, TF over GST control) | 1.19 fold enrichment (6-mer frequency, TF over GST control) | 1.16 fold enrichment (6-mer frequency, TF over GST control) | 1.18 fold enrichment (6-mer frequency, TF over GST control)
ATGGTA | 1.38 fold enrichment (6-mer frequency, TF over GST control) | 1.35 fold enrichment (6-mer frequency, TF over GST control) | 1.37 fold enrichment (6-mer frequency, TF over GST control) | 1.31 fold enrichment (6-mer frequency, TF over GST control) | 1.48 fold enrichment (6-mer frequency, TF over GST control) | 1.39 fold enrichment (6-mer frequency, TF over GST control) | 1.35 fold enrichment (6-mer frequency, TF over GST control) | 1.31 fold enrichment (6-mer frequency, TF over GST control)
TCTACC | 1.73 fold enrichment (6-mer frequency, TF over GST control) | 1.78 fold enrichment (6-mer frequency, TF over GST control) | 1.6 fold enrichment (6-mer frequency, TF over GST control) | 1.6 fold enrichment (6-mer frequency, TF over GST control) | 1.44 fold enrichment (6-mer frequency, TF over GST control) | 1.61 fold enrichment (6-mer frequency, TF over GST control) | 1.52 fold enrichment (6-mer frequency, TF over GST control) | 1.54 fold enrichment (6-mer frequency, TF over GST control)
ATCTAG | 1.18 fold enrichment (6-mer frequency, TF over GST control) | 1.08 fold enrichment (6-mer frequency, TF over GST control) | 1.11 fold enrichment (6-mer frequency, TF over GST control) | 1.03 fold enrichment (6-mer frequency, TF over GST control) | 1.19 fold enrichment (6-mer frequency, TF over GST control) | 1.1 fold enrichment (6-mer frequency, TF over GST control) | 1.07 fold enrichment (6-mer frequency, TF over GST control) | 1.05 fold enrichment (6-mer frequency, TF over GST control)
CCGCTT | 1.77 fold enrichment (6-mer frequency, TF over GST control) | 1.89 fold enrichment (6-mer frequency, TF over GST control) | 1.95 fold enrichment (6-mer frequency, TF over GST control) | 1.99 fold enrichment (6-mer frequency, TF over GST control) | 1.62 fold enrichment (6-mer frequency, TF over GST control) | 2.05 fold enrichment (6-mer frequency, TF over GST control) | 1.96 fold enrichment (6-mer frequency, TF over GST control) | 2.17 fold enrichment (6-mer frequency, TF over GST control)
